Laboratory results reported in PubChem BioAssay (EPA / NIEHS).
Inconclusive results are not listed. The source made the active and inactive calls. How the source made its calls: active means hit-call score of the fitted dose curve at least 0.9, where 1 is the maximum; inconclusive means response in the unintended direction; inactive means score below 0.9.

Experiment: ACEA_AR_agonist_AUC_viability: ACEA Biosciences xCELLigence Real-Time Cell Analysis on Androgen Receptor Agonism for Viability (AID 2283775);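 on AC50: viability read 80 hours after compound addition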
How it was run: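 Viability endpoint from xCELLigence impedance in 22Rv1 prostate cells at 80 h. Eight-point series, 100 uM maximum final.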

Row | SMILES | outcome | AC50
1 | Brc1ccc(Oc2ccccc2)cc1 | inactive | 
2 | CCOc1cccc(C2(N3CCN(c4ccccc4)CC3)CCC(C)CC2)c1 (stereo not given) | inactive | 
3 | [O-][Cl+]O | inactive | 
4 | CCCCCCCCOC(=O)c1ccc(C(=O)OCCCCCCCC)c(C(=O)OCCCCCCCC)c1 | inactive | 
5 | COc1cc(C=O)cc2c1[C@H](COC(N)=O)[C@]1(OC(C)=O)ON2C[C@H]2[C@@H]1N2C(C)=O |  | 0.0199 µM (active)
6 | O=C1CCCO1 | inactive | 
7 | O=C(N[C@H](c1ccccc1)[C@@H]1CN2CCC1CC2)c1c(Cl)ccc(C(F)(F)F)c1Cl |  | 62.8 µM (active)
8 | c1ccc(C2CO2)cc1 (stereo not given) | inactive | 
9 | CNC(=O)Oc1cccc2c1OC(C)(C)C2 | inactive | 
10 | CC(O)CCO (stereo not given) | inactive | 
11 | Cc1ccc([N+](=O)[O-])cc1 | inactive | 
12 | Cn1cc(-c2ccccc2)c(=O)c(-c2cccc(C(F)(F)F)c2)c1 |  | 50 µM (active)
13 | CC(C)(O)c1cnn2c(-c3ccc(F)c(-c4c(F)cccc4C#N)c3)cnc2n1 | inactive | 
14 | ClC1=C(Cl)[C@]2(Cl)[C@H]3[C@H]([C@@H]4C=C[C@H]3C4)[C@@]1(Cl)C2(Cl)Cl |  | 18.1 µM (active)
15 | CC(C)(C)C(O)(CCc1ccc(Cl)cc1)Cn1cncn1 (stereo not given) |  | 87 µM (active)
16 | Nc1ccc([N+](=O)[O-])cc1 |  | 16.1 µM (active)
17 | CC(C)(OOC(C)(C)c1ccccc1)c1ccccc1 |  | 17.2 µM (active)
18 | CC(C)COC(=O)c1ccccc1C(=O)OCC(C)C |  | 74.9 µM (active)
19 | OCCCBr | inactive | 
20 | [As]#[In] | inactive | 
21 | Nc1ccc(Oc2ccc(N)cc2)cc1 | inactive | 
22 | c1ccc2c(c1)oc1ccccc12 | inactive | 
23 | CC(C)(C)OOC(=O)c1ccccc1 | inactive | 
24 | C[N+](C)(C)CC1CO1 (stereo not given) | inactive | 
25 | COP(=S)(OC)SCN1C(=O)c2ccccc2C1=O |  | 79.7 µM (active)
26 | CCCCCCCCCCCCCN1CC(C)OC(C)C1 (stereo not given) | inactive | 
27 | O=C(Oc1ccc(Br)cc1)N1CCN2CCC1CC2 |  | 72.1 µM (active)
28 | CCCSC(=O)N(CCC)CCC | inactive | 
29 | CCCCCCCCn1sccc1=O |  | 18.5 µM (active)
30 | ClC1=C(Cl)C2(Cl)C3C(Cl)C=CC3C1(Cl)C2(Cl)Cl (stereo not given) |  | 25 µM (active)

Experiment: ACEA_AR_antagonist_AUC_viability: ACEA Biosciences xCELLigence Real-Time Cell Analysis on Androgen Receptor Antagonism for Viability (AID 2283776);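 further: 22Rv1 human prostate cancer cells growing on impedance electrode plates; area under impedance growth curve at 80 h after dosing as viability; hits lower the growth signal relative to DMSO meaning cytotoxicity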
How it was run: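 Real-time electrical impedance tracks 22Rv1 proliferation after continuous compound exposure (top 100 uM final, 1:4 steps, 8 concentrations). The 80 h area-under-curve serves as the cytotoxicity readout relative to DMSO.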

Row | SMILES | outcome | AC50
31 | Brc1ccc(Oc2ccccc2)cc1 | inactive | 
32 | CC(C)(C)OOC(C)(C)CCC(C)(C)OOC(C)(C)C | inactive | 
33 | CCOc1cccc(C2(N3CCN(c4ccccc4)CC3)CCC(C)CC2)c1 (stereo not given) | inactive | 
34 | [O-][Cl+]O | inactive | 
35 | CCCCCCCCOC(=O)c1ccc(C(=O)OCCCCCCCC)c(C(=O)OCCCCCCCC)c1 | inactive | 
36 | COc1cc(C=O)cc2c1[C@H](COC(N)=O)[C@]1(OC(C)=O)ON2C[C@H]2[C@@H]1N2C(C)=O |  | 0.00824 µM (active)
37 | OCCOCCO | inactive | 
38 | O=C1CCCO1 | inactive | 
39 | Clc1ccccc1Cl | inactive | 
40 | c1ccc(N=Nc2ccccc2)cc1 | inactive | 
41 | CCNS(=O)(=O)C(F)(F)C(F)(F)C(F)(F)C(F)(F)C(F)(F)C(F)(F)C(F)(F)C(F)(F)F | inactive | 
42 | O=C(N[C@H](c1ccccc1)[C@@H]1CN2CCC1CC2)c1c(Cl)ccc(C(F)(F)F)c1Cl |  | 55.8 µM (active)
43 | c1ccc(C2CO2)cc1 (stereo not given) | inactive | 
44 | CNC(=O)Oc1cccc2c1OC(C)(C)C2 | inactive | 
45 | CC(O)CCO (stereo not given) | inactive | 
46 | Cc1ccc([N+](=O)[O-])cc1 | inactive | 
47 | C1=Cc2cccc3cccc1c23 | inactive | 
48 | c1ccc2c(c1)-c1cccc3cccc-2c13 |  | 8.92 µM (active)
49 | Cn1cc(-c2ccccc2)c(=O)c(-c2cccc(C(F)(F)F)c2)c1 |  | 50 µM (active)
50 | CC(C)(O)c1cnn2c(-c3ccc(F)c(-c4c(F)cccc4C#N)c3)cnc2n1 |  | 51.1 µM (active)

Row | SMILES | outcome | AC50
51 | ClC1=C(Cl)[C@]2(Cl)[C@H]3[C@H]([C@@H]4C=C[C@H]3C4)[C@@]1(Cl)C2(Cl)Cl |  | 18.1 µM (active)
52 | CC(C)(C)C(O)(CCc1ccc(Cl)cc1)Cn1cncn1 (stereo not given) |  | 58.9 µM (active)
53 | Nc1ccc([N+](=O)[O-])cc1 |  | 16.8 µM (active)
54 | O=C(O)C1C2CCC(O2)C1C(=O)O (stereo not given) |  | 35.4 µM (active)
55 | CC(C)(OOC(C)(C)c1ccccc1)c1ccccc1 |  | 24.5 µM (active)
56 | CC(C)COC(=O)c1ccccc1C(=O)OCC(C)C |  | 74.8 µM (active)
57 | OCCCBr | inactive | 
58 | [As]#[In] | inactive | 
59 | Nc1ccc(Oc2ccc(N)cc2)cc1 | inactive | 
60 | c1ccc2c(c1)oc1ccccc12 | inactive | 
61 | CC(C)(C)OOC(=O)c1ccccc1 | inactive | 
62 | C[N+](C)(C)CC1CO1 (stereo not given) | inactive | 
63 | COP(=S)(OC)SCN1C(=O)c2ccccc2C1=O |  | 64.7 µM (active)
64 | CCCCCCCCCCCCCN1CC(C)OC(C)C1 (stereo not given) | inactive | 
65 | CS(=O)(=O)NC(=O)c1cc(Oc2ccc(C(F)(F)F)cc2Cl)ccc1[N+](=O)[O-] | inactive | 
66 | N#CC(Br)Br | inactive | 
67 | O=C(Oc1ccc(Br)cc1)N1CCN2CCC1CC2 | inactive | 
68 | CCCSC(=O)N(CCC)CCC | inactive | 
69 | CCCCCCCCn1sccc1=O |  | 18.4 µM (active)
70 | ClC1=C(Cl)C2(Cl)C3C(Cl)C=CC3C1(Cl)C2(Cl)Cl (stereo not given) |  | 22 µM (active)
